SMN2 splice up = increases expression of the SMN2 splice variant; HEK293 SMN2-luciferase splicing reporter, luminescence, 30-36 h; Potency, µM (series often up to 46.1 µM), inactives show at the top dose activity change, positive = activation, actives largely listed as activators; 2.8% of 210,000 active; AID 1458; further: % of control where 0% means no effect; nearly all actives have a fitted effect of over 55% in size
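qHTS luciferase splicing reporter: luminescence rises when SMN2 exon 7 is included in transfected HEK293 cells. Compound exposure lasted 30-36 h at 37C, with 4.5 mM final sodium butyrate as control, followed by a ONE-Glo read.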
Rab9 promoter act = Rab9 promoter activation. Potency, µM (top dose mostly 9.22 µM), for inactives: top-dose activation, negative = inhibition, usual class: activators. 2.8% of 320,000 active. Huh7 Rab9 promoter-luciferase reporter, luminescence, 24 h. AID 485297; further: % of control where 0% means no effect; nearly all actives have a fitted effect of over 60% in size
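Huh7 cells stably carrying a Rab9 promoter-luciferase reporter, 1500 cells per well in OP-MEM I with 10% FBS, treated with compound 24 hours at 37C. Luciferase activity read by luminescence after 10 minutes with Amplite reagent.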
FLuc modulator = firefly luciferase modulation, counter-screen for miR-21 project; P08659; purified FLuc, Km substrates, luminescence inhibition; Potency, µM (titrated, usually from 57.5 µM), without a hit: at the top dose activity change, negative = inhibition, usual class: inhibitors; 6.9% of 360,000 active; AID 588342;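 further: plate controls were vehicle for no effect and reference inhibitor for full effect; nearly all actives have a fitted effect of over 55% in size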
Target sequence (P08659 whole entry, looked up): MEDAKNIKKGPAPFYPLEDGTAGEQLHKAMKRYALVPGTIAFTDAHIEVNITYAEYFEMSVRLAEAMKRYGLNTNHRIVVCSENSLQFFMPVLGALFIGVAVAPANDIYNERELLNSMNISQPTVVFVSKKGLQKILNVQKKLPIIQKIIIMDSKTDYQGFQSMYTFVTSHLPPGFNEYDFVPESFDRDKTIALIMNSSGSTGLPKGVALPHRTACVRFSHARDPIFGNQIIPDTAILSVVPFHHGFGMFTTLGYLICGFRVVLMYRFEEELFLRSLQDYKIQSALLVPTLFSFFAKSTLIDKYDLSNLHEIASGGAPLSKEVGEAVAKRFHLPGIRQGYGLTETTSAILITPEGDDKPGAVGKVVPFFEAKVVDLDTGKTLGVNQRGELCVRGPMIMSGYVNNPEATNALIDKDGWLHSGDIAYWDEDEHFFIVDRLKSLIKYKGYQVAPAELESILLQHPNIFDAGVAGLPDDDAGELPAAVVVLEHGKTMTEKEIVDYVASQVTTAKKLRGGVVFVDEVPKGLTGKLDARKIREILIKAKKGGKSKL
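Biochemical qHTS of compounds, final roughly 60 µM downward over six points, against 10 nM purified firefly luciferase using Km concentrations of substrates (10 uM D-luciferin, 10 uM ATP) in Tris acetate pH 7.5 buffer; luminescence output.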
ELG1 genotox = induces genotoxicity in HEK293T cells with luciferase-tagged ELG1; HEK293T ELG1-luciferase reporter, luminescence, 16 h; 1.3% of 330,000 active; Potency, µM (titrated, usually from 46 µM), without a hit: at the highest dose activity change, positive = activation, hits mostly activators; further: % of control where 0% means no effect; nearly all actives have a fitted effect of over 60% in size
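After overnight (16 hr) compound treatment at 37 °C, ELG1-luciferase HEK293T cells were lysed with ONE-Glo; luminescence quantified 30 min later at room temperature.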
NPC1 promoter act = activates the NPC1 promoter | 2.4% of 320,000 active | Huh7 NPC1 promoter luciferase reporter, 24 h | Potency, µM (doses to about 9.22 µM), for inactives: top-dose activation, actives largely listed as activators; further: % of control where 0% means no effect; nearly all actives have a fitted effect of over 60% in size
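Luciferase expression driven by the NPC1 promoter was measured in stably transfected Huh7 cells after a 24 h compound incubation, using a luciferase reagent and a luminescence read.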
* hit, by the source's call; ? = inconclusive; / = no result given; [ ] = remark or other dose. The list is not random: actives were taken first. Their share in the collection is about 7.4%. The call rests on the fitted dose curve; in most records, active means well fitted curve in the direction sought with a large enough effect; inconclusive means small, poorly fitted or top-dose-only effect, or another doubt; inactive means no such curve, though single readings can be large; an effect the other way counts as inactive or inconclusive. Potency means the concentration at half of the fitted maximal effect.

SMILES	SMN2 splice up	Rab9 promoter act	FLuc modulator	ELG1 genotox	NPC1 promoter act
Cc1[nH]c(N=Nc2ccccc2)nc1N=Nc1ccccc1	/	-4%	6µM*	8%	0%
Cc1ccnc(NC(=O)Nc2cccc(F)c2)c1	3.5µM*	1µM*	0.95µM*	0.92µM*	1.6µM*
CCOC(=O)CNC(=O)CSc1nnc(NC(=O)c2ccc(C)cc2)s1	5µM*	0.56µM*	0.6µM*	?	1.8µM*
Cc1ccc(CNCc2ccccc2Cl)s1	-4%	/	-5%	/	/
Cc1ccc(NC(=O)CN(C)C(=O)Cc2c(Cl)cccc2Cl)cc1	/	0%	3%	0%	0%
C/C(=N\NC(=O)OC(C)(C)C)c1ccc(-n2ccnc2)cc1	4%	1%	-3%	0%	-1%
O=C(O)COc1ccccc1/C=N/NC(=O)c1cc(-c2ccc(Cl)cc2)nc2ccccc12	/	-2%	0.95µM*	0%	-1%
Cc1nc(SCc2cccc(C(=O)O)c2)nc2c1CCCC2	4.5µM*	3%	8.5µM*	-5%	21%
COc1ccc(CNC(=O)c2cc(Nc3ccc(C)cc3C)nc3ccccc23)cc1	-11%	/	8.5µM*	/	/
COC(=O)c1sc(NC(=O)Cc2cccs2)nc1C	?	27%	?	21µM*	13%
CCOc1ccc(-c2cccc(NC(=O)COc3ccc(Cl)cc3)c2)nn1	/	10%	13µM*	-3%	9%
Cn1c(C23CC4CC(CC(C4)C2)C3)n[nH]c1=S	-13%	1%	1%	0%	-3%
COc1ccc(Nc2cc(C(=O)NCc3ccccc3)c3ccccc3n2)cc1	1%	/	-14%	/	/
NC(=O)C1CCN(C(=O)c2ccc3nc(N4CCCCC4)sc3c2)CC1	/	3.2µM*	?	?	2.8µM*
Cc1ccccc1OC(=O)c1cc(-c2ccc3c(c2)OCCO3)on1	/	/	0.6µM*	/	/
COc1cccc(N2CCN(C(=O)c3ccc(Cn4c(=O)[nH]c5cc(OC)c(OC)cc5c4=O)cc3)CC2)c1	-7%	/	-3%	/	/
CCOC(=O)N1CCC(NC(=O)c2ccc3c(Cl)c4c(nc3c2)CCCC4)CC1	-22%	-4%	-2%	-4%	-3%
CCCCCCc1cc2cc(-c3cn4c(n3)sc3cc(OC)ccc34)c(=O)oc2cc1O	/	/	0%	/	/
COc1ccc(C2C(C(=O)c3cccs3)=C(O)C(=O)N2CCN2CCOCC2)c(OC)c1 (stereo not given)	/	-4%[1.84 µM]	6%	0%	-1%
COc1ccc(N/C=C2/Sc3ccccc3NC2=O)cc1	13µM*	?	2.7µM*	?	?
O=[N+]([O-])CC(=Nc1ccc(Cl)cc1)N/N=C\c1oc(O)c2ccccc12	10%	?	12µM*	11%	?
COc1ccc2sc3ccccc3c(=O)c2c1OC	19%	?	15µM*	?	?
COc1cc(C(=O)Nc2ccc(C)cc2)c2ccccc2n1	/	-28%	-9%	13%	-22%
Cc1cc(C(=O)N/N=C/c2c(C)nn(-c3ccccc3)c2Cl)n[nH]1	/	?	7.6µM*	?	29%
CC(C)c1ccc(/C=C/C(=O)CCC(=O)O)cc1	1.4µM*	0.79µM*	0.24µM*	?	0.28µM*
SMILES	SMN2 splice up	Rab9 promoter act	FLuc modulator	ELG1 genotox	NPC1 promoter act
CCOc1cc(CNC(=O)c2ccc(NC(=O)c3nsc4ccccc34)cc2)ccc1OC	/	/	3µM*	/	/
COC(=O)C1=C(C)NC(C)=C(C(=O)OC)C1C(=O)OCC(=O)N1CCCCC1C (stereo not given)	/	-2%	3%	-5%	1%
CC1(C)S[C@@H]2[C@H](NC(=O)C(N)c3ccccc3)C(=O)N2[C@H]1C(=O)O (stereo not given in full)	2%[20.6 µM]	/	/	/	/
COc1cc(/C=N/N(C)c2ccccc2)ccc1O	?	?	2.4µM*	4.6µM*	?
O=C1NN(c2ccccc2)C(=O)/C1=C/c1ccc(-c2ccc(C(=O)O)cc2)o1	/	15%	21µM*	-2%	11%
CCOc1ccc(/C=C2\NC(=S)NC2=O)cc1	/	-7%	17µM*	0%	-1%
CCOC(=O)/C(=C/c1ccc(OC(=O)c2ccccc2)cc1)C(C)=O	2%	3%	?	?	-1%
Cc1occc1C(=O)Nc1nccs1	21%	19%	-1%[2.3 µM]	-3%	2%
CCOc1ccc(NC(=O)n2ncc3c(C)cccc32)cc1	/	1.4µM*	1.3µM*	?	0.45µM*
Cc1ccccc1Nc1nc(N)nc(-c2oc3ccccc3c2C)n1	/	2.2µM*	21µM*	?	?
NCCCc1ccc2oc3ccccc3c2c1	-2%[9.22 µM]	/	/	/	/
O=S(=O)(c1ccccc1)N1N=C(c2ccc(Cl)cc2)CC1c1ccco1 (stereo not given)	/	-19%	-1%	-5%	-12%
O=[N+]([O-])c1ccc(Cl)c(/C=N/n2c(COc3ccccc3)n[nH]c2=S)c1	-8%	-5%	-6%	-1%	-3%
O=C(Nc1ccc(OC(F)(F)F)cc1)c1noc2c1CCCC2	8.9µM*	/	?	/	/
O=C(O)CCC(=O)c1ccc2c(c1)OCCCO2	15%	3%	-3%	5%	-7%
COCCn1c(C)cc(C(=O)CSc2nc3ccccc3s2)c1C	-77%	0.5µM*	0.54µM*	?	0.35µM*
Cc1ccc(/C=N/NC(=O)CNC(=O)c2cccc([N+](=O)[O-])c2C)o1	-2%	-2%	-9%	2%	-3%
COCCn1c(SCC(=O)N2CCC(C)CC2)nc2ccccc2c1=O	-12%	5%	0%	-1%	-3%
C/C(=N\N=C(/N)c1nonc1N)c1ccc2c(c1)OCO2	/	0.89µM*	2.7µM*	?	0.63µM*
COc1ccc(CCNC(=O)CCc2c(C)c3cc4c(C)coc4cc3oc2=O)cc1	18%	/	-10%	/	/
CCn1c(-c2cc(Br)cc(OC)c2O)nc2cc(S(=O)(=O)N(C)C)ccc21	-15%	-6%	-1%	-14%	-5%
COc1ccc(CCNC(=O)CN2C(=O)COc3ccccc32)cc1OC	/	/	2%	/	/
O=C(COC(=O)c1ccc(Br)o1)Nc1nc2ccccc2s1	-2%	14%	-17%	1%	0%
O=C(CSc1nnc(Nc2ccccc2F)s1)NC1CCS(=O)(=O)C1 (stereo not given)	/	/	/	2%	/
Clc1ccsc1-c1csc(-c2cccnc2)n1	13%	?	11µM*	?	16%
O=C(c1cccc(COc2ccc(Cl)cc2Cl)c1)N1CCN(c2ccccn2)CC1	4µM*	/	4.8µM*	/	/
COc1ccc(-c2nnc(-c3ccc(Br)o3)o2)cc1OC	/	22%	?	?	27%
NCCSS(=O)(=O)CCN	-8%[9.22 µM]	/	/	/	/
N#C/C(=C\c1cc(Br)c(O)c(Br)c1)c1nc2ccccc2c(=O)[nH]1	-7%	/	15µM*	/	/
COCC(C)NC(=O)c1cc(-c2ccc(O)cc2)on1 (stereo not given)	9%	25%	-20%	?	27%

Assay outcomes (PubChem BioAssay)
